Some test systems named below: HCT-15 colon; HT29 colon; SNB-75 CNS; SNB-19 CNS; U251 CNS; PC-3 prostate; SK-MEL-5 melanoma; UACC-62 melanoma; LOX IMVI melanoma; SK-MEL-28 melanoma; EKVX NSCLC; UO-31 renal; TK-10 renal; ACHN renal; CAKI-1 renal; CCRF-CEM leukemia; MOLT-4 leukemia; SN12C renal; SK-MEL-2 melanoma.
Holding throughout (assay): NCI-60 one-dose screen, 48 h (100 = growth as untreated, 0 = no growth, -100 = all killed)
Details in all cases: 10 µM unless noted

The structures appear in SMILES notation. This is part of a sample that, as a whole, favours compounds with a hit. Of some 83,000 tested, about 20% had one in any assay.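 Step 1: grow cells in 96-well plates. Step 2: add test compound at a single concentration. Step 3: incubate 48 h. Step 4: record percent growth.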 Unmarked numbers belong to inactive results. Active and inactive are the calls of the source. Rule for the calls: active = growth percent below 10; inactive = the rest.

Regarding `CCCCCC(=O)Oc1ccc(/C(=C(\C)c2ccccc2)c2ccc(OCCN3CCCCC3)cc2)cc1`, the growth in the test on HCT-15 colon is 58.5%; in the test on HT29 colon, 8.87% (active); in the test on SNB-75 CNS it was 92%; in the test with SNB-19 CNS, 89.6%; with U251 CNS it was 71.7%; in the test with PC-3 prostate, 72.2%. Besides, the growth in the test on SK-MEL-5 melanoma is 83.9%; in the test with UACC-62 melanoma, 91%; in the test with LOX IMVI melanoma, 84%; in the test on SK-MEL-28 melanoma, 71.4%; in the test with EKVX NSCLC it was 93.7%; with UO-31 renal, 59.8%. Also, the growth in the test on TK-10 renal is 85.1%; with ACHN renal it was 96.2%; in the test on CAKI-1 renal, 88.6%; in the test on CCRF-CEM leukemia, 85.1%; in the test on MOLT-4 leukemia it was 63.7%.
`O=C(N/N=C/c1ccc(Oc2ccccc2)cc1)c1cnn2c1NC(c1ccccc1)C2` (centres undefined): the growth was 33.9% in the test on HCT-15 colon; 65.8% in the test on HT29 colon; 76.8% in the test on SNB-75 CNS; 61% with SNB-19 CNS; 48.1% with U251 CNS; 46.7% in the test with PC-3 prostate. In addition, the growth in the test with SK-MEL-5 melanoma was 41.5%; in the test on UACC-62 melanoma, 6.85% (active); with LOX IMVI melanoma, 57.2%; in the test on SK-MEL-28 melanoma, 56.2%; with EKVX NSCLC it was 77.6%; with SN12C renal, 71.8%. The growth was 60.7% in the test with UO-31 renal; 66.8% in the test with TK-10 renal; 35.2% in the test with ACHN renal; 33.6% with CAKI-1 renal; 67.5% with CCRF-CEM leukemia; 75.1% with MOLT-4 leukemia.
For `CCN(CC)CC[n+]1cc2cc(OC)c(OC)cc2c2ccc3cc4c(cc3c21)OCO4`, the growth in the test on HCT-15 colon was 32.9%; in the test with HT29 colon, -50.1% (active); in the test on SNB-75 CNS it was 3.63% (active); with SNB-19 CNS, 14.5%; with U251 CNS, -38.2% (active); in the test on PC-3 prostate it was 3.91% (active). Also, the growth with SK-MEL-5 melanoma is -68.3% (active); with UACC-62 melanoma, 31.7%; with LOX IMVI melanoma it was -85.8% (active); in the test on SK-MEL-28 melanoma, 22.7%; with EKVX NSCLC, 17.5%; with SN12C renal it was 3.54% (active). In addition, the growth was 8.71% (active) in the test with UO-31 renal; 12.2% in the test with TK-10 renal; 8.72% (active) in the test with ACHN renal; 26.5% with CAKI-1 renal; 1.03% (active) in the test with CCRF-CEM leukemia; -5.52% (active) with MOLT-4 leukemia.
Take `CN(C)c1ccc(C2C(C#N)=C(/N=C/c3ccccc3)Oc3c2ccc2ccccc32)cc1` (centres undefined): the growth with HCT-15 colon was 48%; with HT29 colon, 69.9%; with SNB-75 CNS, -0.718% (active); with SNB-19 CNS, 74.2%; with U251 CNS it was 74.8%; in the test on PC-3 prostate, 50.7%. In addition, the growth in the test on SK-MEL-5 melanoma is 71.5%; with UACC-62 melanoma, 49.2%; with LOX IMVI melanoma, 54.6%; in the test with SK-MEL-28 melanoma, 80.1%; in the test on EKVX NSCLC, 73.4%; with SN12C renal it was 78%. Moreover, the growth in the test with UO-31 renal is 50.6%; in the test on TK-10 renal it was 144%; with ACHN renal it was 71.6%; in the test on CAKI-1 renal it was 20.7%; in the test with CCRF-CEM leukemia it was 66.7%; with MOLT-4 leukemia it was 67.7%.
In the case of `COc1ccccc1NS(=O)(=O)c1cccc(C(=O)Nc2ccc(Br)cc2)c1`, the growth in the test with HCT-15 colon was 37.8%; in the test with HT29 colon, 46.6%; in the test with SNB-75 CNS, 65.9%; in the test on SNB-19 CNS, 53.4%; in the test with U251 CNS it was 62%; in the test on PC-3 prostate, 25.4%. Besides, the growth in the test with SK-MEL-5 melanoma was -31.7% (active); in the test with UACC-62 melanoma it was 32.1%; in the test with LOX IMVI melanoma, 42.4%; with SK-MEL-28 melanoma it was 62.9%; in the test on EKVX NSCLC, 20.1%; in the test on SN12C renal, 51.8%. Also, the growth with UO-31 renal is 27.3%; in the test with TK-10 renal it was 61.5%; with ACHN renal it was 46.2%; in the test on CAKI-1 renal, 27.5%; with CCRF-CEM leukemia it was 40.1%; in the test with MOLT-4 leukemia, 26.8%.
For the compound `CN1CCN(C(=O)[C@]23CCC(C)(C)C[C@H]2C2=CC[C@@H]4[C@@]5(C)C/C(=C/c6cccnc6)C(=O)C(C)(C)[C@@H]5CC[C@@]4(C)[C@]2(C)CC3)CC1`, the growth with HCT-15 colon was 41.4%; in the test with HT29 colon, 33.1%; in the test on SNB-75 CNS, 82.1%; with SNB-19 CNS, 65.4%; with U251 CNS it was 44.7%; with PC-3 prostate it was 19.1%. For the same compound, the growth in the test with SK-MEL-5 melanoma was 49.8%; in the test on UACC-62 melanoma, 52.8%; in the test on LOX IMVI melanoma, 68.5%; in the test with SK-MEL-28 melanoma, 77.9%; in the test with EKVX NSCLC, 78.8%; in the test with SN12C renal, 57.8%. The growth with UO-31 renal was 38.6%; with TK-10 renal, 89.5%; in the test on ACHN renal it was 66%; with CAKI-1 renal it was 66.6%; in the test with CCRF-CEM leukemia it was 33.3%; in the test on MOLT-4 leukemia, 20.5%.
Take `O=[N+]([O-])c1cc(Br)c2cccc3c2c1CC3`: the growth in the test on HCT-15 colon was 100%; with HT29 colon it was 108%; in the test on SNB-75 CNS, 100%; in the test on SNB-19 CNS, 98.7%; with U251 CNS it was 99.8%; in the test with SK-MEL-5 melanoma it was 102%. Also, the growth is 89% in the test on UACC-62 melanoma; 109% with LOX IMVI melanoma; 106% in the test on SK-MEL-28 melanoma; 118% in the test on SK-MEL-2 melanoma; 109% in the test with EKVX NSCLC; 90.8% in the test with UO-31 renal. Further, the growth in the test on TK-10 renal was 110%; in the test on ACHN renal, 110%; in the test on CAKI-1 renal it was 95.3%; in the test with CCRF-CEM leukemia, 99.9%; in the test on MOLT-4 leukemia, 104%.
With `Cc1cc2c(C(=O)NCC#N)cccc2n1-c1nc2c(c(NCc3ccccc3)n1)CCCC2`, the growth in the test with HCT-15 colon was -52.8% (active); with HT29 colon it was -3.71% (active); in the test with SNB-75 CNS it was -11.4% (active); in the test with SNB-19 CNS, -49.1% (active); in the test with U251 CNS it was -71% (active); in the test with SK-MEL-5 melanoma it was -93.4% (active). Further, the growth in the test with UACC-62 melanoma is -78.2% (active); with LOX IMVI melanoma it was -85% (active); with SK-MEL-28 melanoma, -28.2% (active); in the test on SK-MEL-2 melanoma, -44.7% (active); with EKVX NSCLC, -18.8% (active); in the test with SN12C renal, -67.9% (active). Further, the growth in the test with UO-31 renal was -84.3% (active); in the test with TK-10 renal, -17.7% (active); with ACHN renal, -4.35% (active); in the test with CAKI-1 renal it was -2.84% (active); with CCRF-CEM leukemia, 7.4% (active); in the test with MOLT-4 leukemia, -15.6% (active).
Turning to `O=C(Cn1c[n+](CC(=O)c2ccc(-c3ccccc3)cc2)c2ccccc21)Nc1cccc2cccnc12`, the growth in the test on HCT-15 colon was 95.9%; in the test on HT29 colon, 7.47% (active); with SNB-75 CNS it was -6.7% (active); in the test on SNB-19 CNS, 7.73% (active); with U251 CNS, 20.6%; with SK-MEL-5 melanoma, -35.1% (active). The growth in the test on UACC-62 melanoma is -32.3% (active); in the test on LOX IMVI melanoma, -45.5% (active); in the test on SK-MEL-28 melanoma it was 21.2%; in the test on SK-MEL-2 melanoma it was 19.4%; with EKVX NSCLC, 47.6%; in the test on UO-31 renal, 67.9%. Besides, the growth with TK-10 renal was 88.5%; with ACHN renal it was 90.1%; with CAKI-1 renal it was 44.8%; with CCRF-CEM leukemia, 10.5%; in the test on MOLT-4 leukemia, 11.4%.

Source of the values: PubChem BioAssay (NCI).
